Experimental data taken from PubChem BioAssay AID1159580 (chemical genetic matrix, 2015).
In all, about 5,500 compounds went through this assay and about 2,000 (36%) were called active. About 18% were inconclusive and are not listed. Rule as the data show it: active = normalized growth mostly below about 0.91 (no sharp cut-off); inconclusive = no clear call, values can overlap the other calls; inactive = mostly above about 0.92. The list shows a part of the results.

Assay: chemical genetic growth profiling, strain panel (AID 1159580);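 also: tested at 20 µM; growth read once vehicle control cultures reached saturation at 30 °C; 1 = growth at the plate median or of vehicle wells; lower values mean less growth of the strain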
Conditions: growth OD
[1] = S. cerevisiae deletion strains, locus YDL101C, strain DUN1, hits give low values
[2] = S. cerevisiae deletion strains, locus YHR030C, strain SLT2, hits give low values

Measured: normalized growth

N/C(=N/OC(=O)c1ccccc1Cl)c1cccc(CS(=O)(=O)c2ccc(Cl)cc2)c1
active: S. cerevisiae deletion strains, locus YPL256C, strain CLN2, hits give low values 1.2 [resistant]
inactive: S. cerevisiae deletion strains, locus YAR019C, strain CDC15, hits give low values 0.993 | S. cerevisiae deletion strains, locus YBL105C, strain PKC1, hits give low values 0.975 | S. cerevisiae deletion strains, locus YBR135W, strain CKS1, hits give low values 0.981 | S. cerevisiae deletion strains, locus YBR136W, strain MEC1, hits give low values 0.986 | S. cerevisiae deletion strains, locus YBR160W, strain CDC28, hits give low values 0.981 | S. cerevisiae deletion strains, locus YDL017W, strain CDC7, hits give low values 0.984 | S. cerevisiae deletion strains, locus YDL028C, strain MPS1, hits give low values 0.991 | [1] 0.982 | S. cerevisiae deletion strains, locus YDL108W, strain KIN28, hits give low values 0.986 | S. cerevisiae deletion strains, locus YDL132W, strain cdc53, hits give low values 0.984 | S. cerevisiae deletion strains, locus YDL214C, strain PRR2, hits give low values 1.04 | S. cerevisiae deletion strains, locus YDR052C, strain DBF4, hits give low values 0.981 | S. cerevisiae deletion strains, locus YDR054C, strain cdc34, hits give low values 0.984 | S. cerevisiae deletion strains, locus YDR226W, strain ADK1, hits give low values 0.981 | S. cerevisiae deletion strains, locus YDR477W, strain SNF1, hits give low values 0.997 | S. cerevisiae deletion strains, locus YER123W, strain YCK3, hits give low values 0.995 | S. cerevisiae deletion strains, locus YER133W, strain GLC7, hits give low values 1 | S. cerevisiae deletion strains, locus YFL009W, strain cdc4, hits give low values 0.98 | S. cerevisiae deletion strains, locus YFL029C, strain CAK1, hits give low values 0.985 | S. cerevisiae deletion strains, locus YFR003C, strain YPI1, hits give low values 0.977 | S. cerevisiae deletion strains, locus YFR019W, strain FAB1, hits give low values 1.01 | S. cerevisiae deletion strains, locus YFR028C, strain CDC14, hits give low values 0.99 | S. cerevisiae deletion strains, locus YGR040W, strain KSS1, hits give low values 1 | S. cerevisiae deletion strains, locus YGR052W, strain FMP48, hits give low values 1.02 | S. cerevisiae deletion strains, locus YGR092W, strain DBF2, hits give low values 0.974 | [2] 1.12 | S. cerevisiae deletion strains, locus YHR079C, strain IRE1, hits give low values 1.09 | S. cerevisiae deletion strains, locus YHR082C, strain KSP1, hits give low values 1.13 | S. cerevisiae deletion strains, locus YHR205W, strain SCH9, hits give low values 0.984 | S. cerevisiae deletion strains, locus YIL147C, strain SLN1, hits give low values 0.988 | S. cerevisiae deletion strains, locus YJL095W, strain BCK1, hits give low values 0.973 | S. cerevisiae deletion strains, locus YJL128C, strain PBS2, hits give low values 0.985 | S. cerevisiae deletion strains, locus YJL157C, strain FAR1, hits give low values 1.01 | S. cerevisiae deletion strains, locus YJR016C, strain ILV3, hits give low values 0.999 | S. cerevisiae deletion strains, locus YJR066W, strain TOR1 (second series), hits give low values 0.982 | S. cerevisiae deletion strains, locus YJR066W, strain TOR1, hits give low values 1.07 | S. cerevisiae deletion strains, locus YKL048C, strain ELM1, hits give low values 0.996 | S. cerevisiae deletion strains, locus YKL067W, strain YNK1, hits give low values 1.01 | S. cerevisiae deletion strains, locus YKL101W, strain HSL1, hits give low values 1.01 | S. cerevisiae deletion strains, locus YKL193C, strain SDS22, hits give low values 0.983 | S. cerevisiae deletion strains, locus YKL203C, strain TOR2, hits give low values 1.07 | S. cerevisiae deletion strains, locus YLR113W, strain HOG1, hits give low values 0.996 | S. cerevisiae deletion strains, locus YLR133W, strain CKI1, hits give low values 1.02 | S. cerevisiae deletion strains, locus YLR403W, strain SFP1, hits give low values 0.987 | S. cerevisiae deletion strains, locus YML070W, strain DAK1, hits give low values 1.02 | S. cerevisiae deletion strains, locus YMR001C, strain CDC5, hits give low values 0.986 | S. cerevisiae deletion strains, locus YMR205C, strain PFK2 (second series), hits give low values 1 | S. cerevisiae deletion strains, locus YMR277W, strain FCP1, hits give low values 0.99 | S. cerevisiae deletion strains, locus YNL006W, strain LST8, hits give low values 0.994 | S. cerevisiae deletion strains, locus YNL020C, strain ARK1, hits give low values 1.02 | S. cerevisiae deletion strains, locus YNL161W, strain CBK1, hits give low values 0.988 | S. cerevisiae deletion strains, locus YNL183C, strain NPR1, hits give low values 1.04 | S. cerevisiae deletion strains, locus YNL207W, strain RIO2, hits give low values 0.98 | S. cerevisiae deletion strains, locus YNL222W, strain SSU72, hits give low values 0.981 | S. cerevisiae deletion strains, locus YNL307C, strain MCK1 (second series), hits give low values 0.968 | S. cerevisiae deletion strains, locus YOL078W, strain AVO1, hits give low values 0.986 | S. cerevisiae deletion strains, locus YOL136C, strain PFK27, hits give low values 1.03 | S. cerevisiae deletion strains, locus YOR061W, strain CKA2, hits give low values 1.01 | S. cerevisiae deletion strains, locus YOR119C, strain RIO1, hits give low values 1.08 | S. cerevisiae deletion strains, locus YOR231W, strain MKK1, hits give low values 1.01 | S. cerevisiae deletion strains, locus YOR329C, strain SCD5, hits give low values 0.994 | S. cerevisiae deletion strains, locus YPL031C, strain PHO85, hits give low values 1.01 | S. cerevisiae deletion strains, locus YPL153C, strain RAD53, hits give low values 0.994 | S. cerevisiae deletion strains, locus YPL204W, strain HRR25, hits give low values 1 | S. cerevisiae deletion strains, locus YPL209C, strain IPL1, hits give low values 0.981 | S. cerevisiae deletion strains, locus YPR025C, strain CCL1, hits give low values 0.988 | S. cerevisiae deletion strains, locus YPR106W, strain ISR1, hits give low values 1 | S. cerevisiae deletion strains, locus YPR111W, strain DBF20, hits give low values 0.988 | S. cerevisiae deletion strains, strain NNK1, hits give low values 0.99 | S. cerevisiae deletion strains, strain TSCII, hits give low values 0.988

N/C(=N/OC(=O)C(Cl)Cl)c1cccc(Cl)c1Cl
inactive: S. cerevisiae deletion strains, locus YAL013W, strain DEP1, hits give low values 1.02 | S. cerevisiae deletion strains, locus YBR229C, strain ROT2, hits give low values 0.978 | [1] 0.943 | S. cerevisiae deletion strains, locus YDR150W, strain NUM1, hits give low values 1 | S. cerevisiae deletion strains, locus YEL061C, strain CIN8, hits give low values 0.997 | S. cerevisiae deletion strains, locus YGR078C, strain PAC10, hits give low values 0.973 | [2] 0.94 | S. cerevisiae deletion strains, locus YHR087W, strain rtc3, hits give low values 0.971 | S. cerevisiae deletion strains, locus YJR043C, strain POL32, hits give low values 0.979 | S. cerevisiae deletion strains, locus YJR075W, strain HOC1, hits give low values 0.925 | S. cerevisiae deletion strains, locus YKL190W, strain CNB1, hits give low values 0.982 | S. cerevisiae deletion strains, locus YLR039C, strain RIC1, hits give low values 0.936 | S. cerevisiae deletion strains, locus YLR058C, strain SHM2 (second series), hits give low values 0.968 | S. cerevisiae deletion strains, locus YLR085C, strain ARP6, hits give low values 1.04 | S. cerevisiae deletion strains, locus YLR262C, strain YPT6, hits give low values 0.921 | S. cerevisiae deletion strains, locus YML094W, strain GIM5, hits give low values 1.03 | S. cerevisiae deletion strains, locus YMR219W, strain ESC1, hits give low values 0.984 | S. cerevisiae deletion strains, locus YMR263W, strain SAP30, hits give low values 0.992 | S. cerevisiae deletion strains, locus YNL153C, strain GIM3, hits give low values 1.01 | S. cerevisiae deletion strains, locus YNL298W, strain CLA4 (second series), hits give low values 0.965 | S. cerevisiae deletion strains, locus YNL322C, strain KRE1, hits give low values 0.98 | S. cerevisiae deletion strains, locus YNR030W, strain Alg12, hits give low values 1 | S. cerevisiae deletion strains, locus YOL006C, strain TOP1, hits give low values 0.939 | S. cerevisiae deletion strains, locus YPL055C, strain LGE1, hits give low values 1.03 | S. cerevisiae deletion strains, locus YPL241C, strain CIN2, hits give low values 0.907 | S. cerevisiae deletion strains, locus YPR135W, strain CTF4, hits give low values 1.22 | S. cerevisiae strains, strain wild type, hits give low values 0.972
